Most compounds without a hit are left out; they make up all but 19% or so of the library.
IL1B secr inh: inflammasome signaling inhibition, IL-1 beta readout; THP-1 LPS/ATP IL-1B secretion, AlphaLISA, 16 h; hits give low values; activity change, % at 57.5 µM; hit rate 4.7% among 360,000; AID 743279; in the data active = activity change below about -50%; inconclusive = mostly about -30% to -49%; note: % is set by controls: 0 for no effect and ±100 for the full control effect
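Secreted IL-1B measured by AlphaLISA bead assay after 16 h compound exposure of THP-1 cells; compounds (final up to 57.5 uM) added 1 h before LPS (250 ng/mL) and ATP (1.25 mM) stimulation; lower signal means less secretion.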
Chronic BCR inh: chronic active BCR signaling inhibition. Potency, µM (series often up to 46.1 µM), without a hit: at the highest dose activity change, negative = inhibition, usual class: inhibitors. ABC-DLBCL IkBa-CBG/CBR reporter, luminescence ratio, 4 h. hit rate 0.05% among 340,000; active = well fitted inhibition curve with a large enough effect in the signal ratio, with a control signal flat, not every such curve was filed as active; inconclusive = small, poorly fitted or top-dose-only effect, or effect the other way, or a change in a side signal; the % refers to the signal ratio;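 note: potency is the fitted concentration of half-maximal effect; plate controls were basal doxycycline-induced cells for no effect and cells given 10 µM MG132 for full effect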
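TMD8 human ABC-DLBCL cells with doxycycline-inducible IκBα–green luciferase fusion and unfused red luciferase, in 0.5% FBS medium; compounds up to 46 uM, 4 h at 37C. Green/red luminescence ratio, filter-overlap corrected, fitted to concentration-response curves.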
MCF10A rereplic: DNA re-replication induction in MCF 10a cells | MCF 10A DNA re-replication, Hoechst nuclear intensity, 48 h | Potency, µM (top dose mostly 46.1 µM), inactives show top-dose activity, positive = re-replication, actives largely listed as activators | hit rate 2.9% among 350,000; note: potency is the fitted concentration of half-maximal effect; % of control where 0% means no effect; nearly all actives have a fitted effect of over 50% in size
SW480 rerep: inducers of DNA re-replication in SW480 colon cancer cells; SW480 DNA re-replication, Hoechst DNA content imaging, 48 h; Potency, µM (highest dose often 46.1 µM), for inactives: at the top dose re-replication activation, most hits filed as activators; hit rate 1.8% among 340,000; note: potency is the fitted concentration of half-maximal effect; % of control where 0% means no effect; nearly all actives have a fitted effect of over 55% in size
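Readout is total intensity of Hoechst-stained nuclei, excited at 405 nm and collected at 500-530 nm. Compound treatment lasted 48 hr at 37 C in 5% CO2 before staining.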
DT40 TDP1 CPT: DT40-hTDP1 cell growth loss with CPT; hit rate 12% among 420,000; Potency, µM (series often up to 46.2 µM), without a hit: at the highest dose activity change, negative = growth inhibition, hits mostly inhibitors; chicken DT40 Tdp1-/-;hTDP1 cells + 20 nM CPT, ATP luminescence, 48 h; note: potency is the fitted concentration of half-maximal effect; % is set by controls: 0 for no effect and ±100 for the full control effect; nearly all actives have a fitted effect of over 55% in size
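Chicken DT40 Tdp1-/- cells complemented with human TDP1, 400 cells/well, exposed to compounds plus 20 nM camptothecin for at least 48 h at 37 C; viability read as ATP content by CellTiter-Glo luminescence.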
DT40 TDP1 no CPT: qHTS for Inhibitors of human tyrosyl-DNA phosphodiesterase 1 (TDP1): qHTS in cells in absence of CPT. DT40 Tdp1-/- hTDP1 cells, no CPT, ATP luminescence, 48 h. hit rate 15% among 420,000. Potency, µM (series often up to 46.2 µM), without a hit: at the top dose activity change, negative = growth inhibition, most hits filed as inhibitors; note: potency is the fitted concentration of half-maximal effect; % is set by controls: 0 for no effect and ±100 for the full control effect; nearly all actives have a fitted effect of over 55% in size
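Cells were dispensed at 400 per well, compounds added by pin tool, plates incubated ≥48 hr at 37 °C, then CellTiter-Glo added for 30 min at room temperature before luminescence reading. Line: DT40 Tdp1-/- complemented with hTDP1; camptothecin omitted.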
* = called active by the depositor; i = inactive; ? = inconclusive; · = no result shown; ! = not active in a repeat; [ ] = dose if it differs, or a comment. Unless noted, calls come from the whole dose curve; as a rule, active = well fitted curve in the direction sought with a large enough effect; inconclusive = small, poorly fitted or top-dose-only effect, or another doubt; inactive = no such curve, though single readings can be large; an effect the other way counts as inactive or inconclusive.

SMILES	IL1B secr inh	Chronic BCR inh	MCF10A rereplic	SW480 rerep	DT40 TDP1 CPT	DT40 TDP1 no CPT
CCc1nc2ccccc2n1CCC(C)C	27	-1%	?	-7%	26µM*	16µM*
COCCCNc1nc2c(c(=O)[nH]c(=O)n2C)n1CC(O)COc1ccc(Cl)cc1 (configuration not stated)	·	·	·	·	-9%	5%
C[C@@H](NC(=O)c1nc[nH]c1C(=O)N(C)Cc1ccccc1)c1ccccc1	3	5%	22%	3%	?	?
CCC(CO)Oc1cc(NCc2ccc(Cl)cc2Cl)c2ncn(C(C)C)c2c1 (configuration not stated)	78	-8%	?	-9%	?	?
COc1ccc2nc(N3C(=O)CNC3=S)sc2c1	?	?	?	4%	7.3µM*	7.3µM*
C=CCn1c(SCC(=O)N2CCc3ccccc3C2)nc2ccccc2c1=O	13	11%	?	0%	?	18µM*
O=c1oc2ccc3ccccc3c2cc1-c1nnc(Nc2ccccc2)s1	·	·	·	·	-1%	?
Clc1ccc(CNCCCSc2ncccn2)cc1Cl	-62*	0%	6%	-1%	?	?
CCCCCN(C(=O)CCC(=O)OCC(=O)c1ccc(C(C)CC)cc1)c1c(N)n(CCCC)c(=O)[nH]c1=O (configuration not stated)	-68*	15%	?	3%	?	?
COc1ccccc1CCn1cnc(-c2ccc(OC)c(OC)c2)c1C(C)C	-51*	·	·	·	8.2µM*	5.8µM*
Cc1c(Cl)cccc1NC(=O)N1CCOc2ccccc21	·	·	·	·	-15%	?
O=C(N/N=C/c1cc([N+](=O)[O-])ccc1O)c1cc(-c2ccccc2)nc2ccccc12	11	-1%	?	?	5.8µM*	5.8µM*
COCCNC(=O)C1(C)CCN(C(=O)c2ccc(OC)c(F)c2)C1 (configuration not stated)	42	·	·	·	-1%	-4%
CCOc1ccc(NS(=O)(=O)c2cc3c4c(c2)C(C)C(=O)N4CCC3)cc1 (configuration not stated)	30	-2%	13%	-14%	?	?
CCC(CC)c1nnc(NC(=O)c2ccc3ccccc3n2)s1	4	?	?	-8%[9.22 µM]	?	11µM*
CCN(CC)S(=O)(=O)c1cccc(NC(=O)COc2ncnc3sccc23)c1	18	0%	2%	9%	?	16µM*
CC(C)c1ccc(/C=C/C(=O)Nn2cnnc2)cc1	·	·	·	·	2%	1%
O=C(Nc1ccc2c(c1)OCCO2)c1cc(-c2ccccc2)nc2ccccc12	-19	-10%	19%	1%	?	23µM*
CCC(Sc1nc2n[nH]c(C)c2c(=N)n1-c1ccc(Br)cc1)C(=O)N(CC)CC (configuration not stated)	·	19%	·	·	18µM*	15µM*
Cc1ccc2oc(=O)c3cnn(CC(=O)Nc4cccc(C(F)(F)F)c4)c3c2c1	·	·	·	·	3%	-8%
Cc1ccc(Nc2nc(NCc3ccco3)nc3nccnc23)cc1	·	·	·	·	?	-17%
O=C1NC2c3ccccc3CC2O1 (configuration not stated)	27	0%	21%	-3%	0%	27%
C=CCNc1nc(S(=O)Cc2ccc(C)cc2)nc2c1CCCC2 (configuration not stated)	-14	?	18%	-13%	?	?
O=C(CSc1nc2c(c(=O)n1-c1ccccc1)SCC2)N1CCN(c2ccccc2)CC1	-20	7%	2%	-11%	18µM*	?
COC(=O)[C@@]1(Cc2ccc(F)cc2)[C@H]2c3cc(C(=O)N(C)C)n(C[C@H](O)CO)c3C[C@H]2CN1C(=O)c1ccccc1	-11	-1%	3%	-2%	-6%	-4%
SMILES	IL1B secr inh	Chronic BCR inh	MCF10A rereplic	SW480 rerep	DT40 TDP1 CPT	DT40 TDP1 no CPT
Cc1ccc(Cl)cc1S(=O)(=O)N1CCC(C(=O)NC2CCN(Cc3ccccc3)CC2)CC1	21	2%	?	?	?	15µM*
O=C(NN=Cc1ccccc1)C(Oc1ccccc1)c1ccccc1 (configuration not stated)	0	·	?	19%	?	?
NC(N)=N/N=C/c1ccc2cccc(OCc3ccccc3)c2n1	-96*	-3%	?	-2%[9.22 µM]	9.2µM*	7.3µM*
Oc1cccc2c(NC(=S)Nc3ccc(OC(F)F)cc3)cccc12	23	?	29%	17%	-59%	18µM*
CC(C)NC1=C(Cl)C(=O)c2ccccc2C1=O	-3	?	?	13µM*	18µM*	?
COc1ccc(S(=O)(=O)N2N=C(C)Oc3ccccc3C2=O)cc1	42	?	7.9µM*	4µM*	2.9µM*	2.9µM*
CCCCOc1c(Br)cc(/C=C2\N=C(C)OC2=O)cc1OCC	-10	23%	1%	1%	13µM*	?
CC(C)(C)NC(=O)C(CCc1ccccc1)n1c(=O)c(-c2cc3ccccc3[nH]2)nc2ccccc21 (configuration not stated)	15	·	·	·	15µM*	13µM*
CCn1c(CN2CCOCC2)nc2cc(NC(=O)c3ccccc3[N+](=O)[O-])ccc21	·	·	·	·	-21%	-17%
O=C(N/N=C/c1cccs1)c1cccnc1	17	?	-3%	-5%	1%	23µM*
O=C1N/C(=N\N=C\c2ccc3ncccc3c2)SC1Cc1ccc(SC(F)F)cc1 (configuration not stated)	17	2%	16µM*	?	-15%	-27%
COc1cccc(Nc2nc3cc(C)ccc3cc2C)c1	-4	·	·	·	?	?
CCCCc1cc2ccccc2c(OCCN(C)C)n1	-27	?	8%	-48%	9µM*!	?
CCOC(=O)CNC(=O)CSc1nc(Cc2ccccc2)nc2ccccc12	-10	?	4%	?	?	-26%
O=C(Nc1cccc(Cl)c1Cl)c1cc(S(=O)(=O)NCc2ccc3c(c2)OCO3)ccc1F	·	-3%	·	·	5%	-1%
CCN(CC)S(=O)(=O)c1ccc(C(=O)OCC(=O)NCc2ccco2)cc1	17	1%	10%	4%	?	-27%
C[C@H](CO)N1C[C@H](C)[C@@H](CN(C)C(=O)c2ccc(F)cc2)Oc2cc(Br)ccc2S1(=O)=O	17	·	·	·	26µM*	13µM*
CS(=O)(=O)c1ccc(Cl)c(NC(=O)c2ccc(-n3cncn3)c([N+](=O)[O-])c2)c1	-4	·	·	·	-18%	-8%
Cc1ccc(Nc2nc(Cl)nc(N(C)C#N)n2)cc1	-114*	5%	?	2%[9.22 µM]	?	23µM*
O=C(CCl)NC(Cc1ccccc1)c1ccccc1 (configuration not stated)	-95*	?	?	16µM*	15µM*	23µM*

Assay outcomes from PubChem.
